aSyn 5UTR act: Activators working through SNCA 5'UTR binding (MLPCN) | alpha-synuclein 5'UTR reporter, activators screen | activity score, % (tested at 7.5 µM), hits read low | hit rate 7.1% among 300,000 | AID 1814; in the data active = activity score below about -60%
The depositor's hits bear a star. Not all results are given here.

SMILES | aSyn 5UTR act
O=C(Nc1nc2c(F)cccc2s1)C1CC1 | -111*
CS(=O)(=O)c1nc(-c2ccco2)cc(C(F)(F)F)n1 | -76*
Cc1ccc(NC(=O)c2ccc3snnc3c2)cc1 | -226*
CCc1ccc2[nH]c(=O)c(CN(Cc3ccccc3OC)C(=O)Nc3ccccc3OC)cc2c1 | -72*
Cc1nnc2n1N=CC=C(c1ccccc1)S2 | -94*
Cc1ccc(-n2c(C)cc(C(=O)COc3cccnc3[N+](=O)[O-])c2C)cc1 | 64
CC(C)C(=O)Nc1cccc(NC(=S)NC(=O)c2ccc(Cl)cc2)c1 | -120*
COc1cc(OC)cc(C(=O)Nc2ccc(C(=O)c3ccncc3)cc2)c1 | -72*
CC(C)CCN1C(=O)c2cccc3c(N)ccc(c23)C1=O | 61
O=C(CSc1ccc(C(F)(F)F)cc1[N+](=O)[O-])Nc1ccccc1 | -75*
COc1cccc2sc3ccc(C#CC4(O)CCCCC4)cc3c(=O)c12 | -191*
CC1SCC(NC(=O)c2ccc(Cl)cc2)CS1 (configuration not stated) | -111*
COc1ccc2c(C)cc(SCC(=O)Nc3nsc(-c4ccc(C)cc4)n3)nc2c1 | -82*
c1csc(-c2ccc3ccccc3n2)c1 | -140*
CSc1cccc(NC(=O)N2CCCC(CNS(=O)(=O)Cc3ccccc3)C2)c1 (configuration not stated) | -98*
CCn1ncc(C(=O)Nc2cccc(Cl)c2)c1C | -207*
Cc1ccc(-c2cn(-c3ccccc3)c(SCC(=O)NC3CCS(=O)(=O)C3)n2)cc1C (configuration not stated) | -143*
COc1ccc(/C=C2\N=C(c3ccccc3Cl)NC2=O)cc1 | -124*
Cc1cc(C(=O)CSc2ncccn2)c(C)n1Cc1ccco1 | -69*
CCC(C)(C)NC(=O)C(c1ccncc1)N(C(=O)c1sc(C)nc1C)c1ccc(C)cc1 (configuration not stated) | -62*
CC(C)NC(=O)c1cc(-c2ccco2)on1 | -139*
S=C(NCCN1CCOCC1)Nc1ccc(-c2nc3ccccc3[nH]2)cc1 | -129*
Cn1c(SCc2ccc(C#N)cc2Cl)nc2ccccc21 | -176*
NC(=O)c1ccccc1-c1nc(-c2ccccc2)no1 | -82*
COc1cccc(OC)c1-c1nn2c(-c3ccco3)nnc2s1 | -78*
SMILES | aSyn 5UTR act
C/C(=N\Nc1cc(N2CCOCC2)ncn1)c1ccccc1 | -79*
CCC(C)[C@H](NC(=O)N1CC(=O)Nc2ccccc21)C(=O)Nc1ccccc1C (some centres not stated) | -95*
COc1ccc(OC)c(Cc2nnc(CCC(=O)N3CCN(C4CCCC4)CC3)o2)c1 | -74*
O=C(Nc1ccc(N2CCOCC2)c(F)c1)c1cccs1 | -123*
Clc1ccc(-n2ncc3c(NCCCn4ccnc4)ncnc32)cc1 | -111*
O=C(NCCc1ccccc1)c1ccc2nccnc2c1 | 63
CCC(Oc1ccccc1)C(=O)N1CCC(C(N)=O)CC1 (configuration not stated) | -71*
Cc1ccc(N2C(=O)c3n[nH]c(C)c3C2c2ccco2)cc1 (configuration not stated) | -65*
c1ccc2sc(SCc3ccc(-c4nnco4)cc3)nc2c1 | -156*
CC(=O)NCCOc1ccc2oc3ccccc3c2c1 | -133*
CCc1ccc(/C=N\NC(=O)c2ccc(Br)o2)s1 | -167*
CCC1CCCCN1C(=O)CCS(=O)(=O)c1ccccc1 (configuration not stated) | -93*
c1ccc(CSc2nnc(NC3=NCCCCC3)s2)cc1 | -89*
Cc1cccc2cc3c(N)c(C#N)sc3nc12 | 84
COc1cc(C=O)ccc1OCC(=O)Nc1ccc2c(c1)OCO2 | -90*
Cc1ccnc(NC(=O)c2ccc(Br)s2)c1 | -115*
CCOc1ccc(NC2=C(Cl)C(=O)N(Cc3ccccc3)C2=O)cc1 | -119*
CN(C)C(=O)COc1ccc2cc(-c3ccccc3)c(=O)oc2c1 | -91*
CCCc1nn(C)c(C(=O)Nc2ccccc2)c1Cl | -98*
Cc1ccc(N=C2NC(=O)S/C2=C\c2ccco2)cc1 | -63*
O=C(/C=C/c1c[nH]c2ccccc12)c1cccc2ccccc12 | -95*
Nc1c(C(=O)NCCc2ccccc2)nnn1Cc1ccccc1 | -75*
Cc1cc(NCc2ccccc2)n2ncc(-c3ccccc3)c2n1 | -72*
Cc1cc(C)c2c(N)c(-c3nc4ccccc4[nH]3)sc2n1 | -131*
CC1(C)CC(=O)c2c(O)cc(OCc3ccc(Br)cc3)cc2O1 | -165*
SMILES | aSyn 5UTR act
COCC1CCCN(C(=O)c2ccc3nc(Cc4cccc(Cl)c4)oc3c2)C1 (configuration not stated) | -77*
CCN(CC)S(=O)(=O)c1cc(C(=O)NC2CCCCC2)ccc1C | -111*
CC(=O)c1ccc(OC(C)c2nc3ccccc3s2)cc1 (configuration not stated) | -89*
O=C(/C=C/c1ccccc1)c1ccc2c(c1)OCO2 | -206*
CN(C)CC/C=C1\c2ccc(F)cc2Sc2cc(F)c(Cl)cc21 | 103
O=C(Cc1ccc(Cl)cc1)NCc1ccccc1Cl | -66*
FC(F)(F)c1cc(-c2ccco2)nc(N2CCN(c3ccccc3)CC2)n1 | -65*
CC(/C=C/c1ccccc1)=N\NC(N)=S | -100*
Cc1ccc2nc(-c3cccc(NC(=O)c4ccc5c(c4)OCCO5)c3)oc2c1 | -87*
CCOC(=O)c1nc(N/N=C/c2ccccc2)sc1Br | -82*
C/C(=C\C(=O)c1ccc(Br)cc1)NCc1ccccc1 | -113*
COc1ccccc1NS(=O)(=O)c1cccc(C(=O)NC2CCN(Cc3ccccc3)CC2)c1 | 83
Cc1ccc(-c2nnc(-c3ccccc3)o2)cc1 | -77*
Cc1ccc(Nc2nc(-c3ccc(O)c(O)c3)cs2)nc1 | -216*
Cc1ccn2cc(-c3cccc(NC(=O)C(C)C)c3)nc2c1 | -107*
Cc1nn(-c2nc3ccccc3[nH]2)c(=O)c2ccccc12 | 115
CC1(C)CC(N=c2cc(-c3ccccc3)oc3ccc(Cl)cc23)CC(C)(C)N1 | 99
Cc1ccc(COn2c(-c3ccc(Cl)cc3)nc3ccc([N+](=O)[O-])cc32)cc1 | -198*
O=C1c2cc(F)ccc2-n2c1nc1ccccc1c2=O | 66
CC(C)CCOCC(=O)Nc1cccc(C(=O)O)c1 | -73*
Cc1ccc2cc(CN(CC3CCCO3)S(=O)(=O)c3ccc4c(c3)OCCO4)c(=O)[nH]c2c1C (configuration not stated) | -108*
Cc1ccc(-c2noc(COc3ccccc3C)n2)cc1 | -86*
CCN(CC)S(=O)(=O)c1cccc(C(=O)Nc2ccc3c(c2)OCO3)c1 | -125*
O=C(CCSc1ccc(Cl)cc1)N1CCCCCC1 | -133*
CCc1cccc(NC(=O)c2ccc3c(=O)n4c(nc3c2)CCCCC4)c1 | -127*
SMILES | aSyn 5UTR act
Fc1ccc(OCc2nc(-c3ccc(Br)o3)no2)c(F)c1 | -77*
O=C(Nc1ccc2c(c1)CCC2)c1ccc(Br)o1 | -157*
C[C@@H]1OC(Nc2ccc(N=Nc3ccccc3)cc2)[C@H](O)[C@H](O)[C@H]1O (some centres not stated) | -88*
Cc1ccc(Nc2nc3ccccc3[nH]2)nc1 | -220*
O=C(/C=C/c1ccccc1)Nc1ccc(N2CCCCC2)cc1 | -196*
Cn1ccsc1=NC(=O)c1ccc(Cl)c([N+](=O)[O-])c1 | -117*
O=C(CNC(=O)c1ccc(Cl)cc1)c1ccccc1 | -100*
Cc1ccc(-c2nnc(-c3ccc(Br)cc3)o2)o1 | -135*
CN1CCN(C(=S)c2ccc(-c3cccc([N+](=O)[O-])c3)o2)CC1 | -171*
CCn1c2ccccc2c2cc(NC(=O)N3CCOCC3)ccc21 | -84*
